TIM10 inh: growth inhibitors of isogenic TIM10 control yeast, primary screen, counter-screen for tim10-1 yeast inhibitor project, luminescence, uHTS. S. cerevisiae TIM10 strain growth, BacTiter-Glo luminescence, 24 h. inhibition, % at 10 µM. hit rate 1.4% among 330,000. AID 463195, 2010;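 active means inhibition of 40% or more at the single tested concentration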;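 further: wild-type TIM10 isogenic control strain grown at permissive 25 °C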
PfHsp90 set2: growth inhibition of PfHsp90-expressing yeast, primary screen, antimalarial PfHsp90 inhibitor project, S. cerevisiae, BacTiter-Glo luminescence, single point, set 2 | inhibition, % at 9.4 µM | hit rate 0.32% among 310,000 | AID 504621, 2011 | BacTiter-Glo ATP, 48 h; yeast lacking PDR1 and PDR3 efflux regulators;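 active means every replicate shows inhibition above about 80%, whatever the replicate mean, limit read from the data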
SUMO Mot1 rescue: yeast Mot1-301 growth rescue at high temperature, primary screen, SUMOylation pathway inhibitor project, S. cerevisiae, ATP luminescence, 38.5C; S. cerevisiae Mot1-301 growth rescue; percent above DMSO median, 100 means doubled; growth rescue, % at 18.8 µM; hit rate 1% among 320,000; AID 2716, 2010;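 active means every valid replicate shows activation above 250% relative to neutral control wells; inactive means the rest, any valid replicate at or below 250%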
tim23-1 inh: growth inhibitors of tim23-1 mutant yeast, primary screen, luminescence, uHTS | S. cerevisiae tim23-1 growth, BacTiter-Glo luminescence, 24 h | inhibition, % at 20 µM | hit rate 1.3% among 330,000 | AID 463212, 2010;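 active means growth inhibition of the mutant yeast at or above 50%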;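 further: temperature-sensitive mutant grown at 25 °C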
tim10-1 inh: growth inhibitors of tim10-1 mutant yeast, primary screen, luminescence, uHTS; S. cerevisiae tim10-1 ts strain growth, BacTiter-Glo, 24 h; inhibition, % at 20 µM; hit rate 2.2% among 330,000;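 active means inhibition of at least 40%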;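 further: mutant grown at 25 °C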
tim23-1 confirm: tim23-1 mutant yeast growth inhibitors, confirmation, luminescence, single concentration | inhibition, % at 20 µM | S. cerevisiae tim23-1 growth, BacTiter-Glo luminescence, 24 h | hit rate 83% among 4,400 | shares compounds with tim23-1 inh;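 active means inhibition above about 39% in either of two replicate wells at 20 µM, limit read from the data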;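 further: temperature-sensitive tim23-1 mutant grown at 25 °C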
Of the large screens only hits and unclear results are named; the others gave an inactive call (follow-up assays come after a bar, where shown). A selection: hits, their analogues and other compounds. The true share with any hit is near 4.4%.

O=S(=O)(NCC(c1cccnc1)N1CCN(Cc2ccccc2)CC1)c1cc(F)ccc1F (stereo unspecified)	none
COc1cc(/C=C/c2ccc(O)cc2)cc(OC)c1	tim23-1 inh 51 | tim23-1 confirm inactive
N/C(=N\OC(=O)c1ccccc1Br)c1ccc([N+](=O)[O-])cc1	none
Cc1cc(C)n(-c2nnc(NCc3ccc(Cl)cc3)nn2)n1	none
CCC1CCCCN1S(=O)(=O)c1ccc2c(c1)CCN2C(C)=O (stereo unspecified)	none
Cc1nn(-c2ccc(F)cc2)c(C)c1NS(=O)(=O)c1ccc2ccccc2c1	tim23-1 inh 66 | tim23-1 confirm 60
c1ccc(-c2csc(Nc3ccccn3)n2)cc1	tim23-1 inh 50 | tim23-1 confirm inactive
O=C(c1ccc(O)cc1)c1ccc(C(=O)c2ccc(O)cc2)cc1	none (no result: PfHsp90 set2)
O=C(N/N=C\c1ccc(-c2ccccc2[N+](=O)[O-])o1)C1COc2ccccc2O1 (stereo unspecified)	tim23-1 inh 75.7 | tim23-1 confirm 52.6
COc1cccc(C2=NN(C(=O)c3ccco3)C(c3ccco3)C2)c1 (stereo unspecified)	tim23-1 inh 51.8 | tim23-1 confirm 41.4
O=C(COc1ccccc1Br)c1ccc2c(c1)OCO2	none
Cc1ccc(/C(N)=N/OC(=O)Cc2ccccc2)cc1	none
O=S(=O)(c1ccc2c(c1)C(O)c1ccccc1CC2)C(F)(F)F (stereo unspecified)	tim23-1 inh 63 | tim23-1 confirm 45
O=C(O)CCN1C(=O)c2ccc(NC(=O)C(c3ccccc3)c3ccccc3)cc2C1=O	none
O=C1/C(=C\c2cccnc2)Sc2ccccc21	tim23-1 inh 53 | tim23-1 confirm 59
N#C/C(=C\c1ccc(Sc2nc3ccccc3[nH]2)o1)c1ccccc1	tim23-1 inh 51 | tim23-1 confirm 41
CC(C(=O)NCC1CCCCC1)N1CCN(S(=O)(=O)c2cccs2)CC1 (stereo unspecified)	none (no result: SUMO Mot1 rescue)
C=CCn1ccc(=NC=C(C#N)C#N)c2ccccc21	none
Cc1ccc(-c2nn(-c3ccccc3)cc2C=C2C(=O)CC(C)(C)CC2=O)cc1	tim23-1 inh 65.6 | tim23-1 confirm 51.0
C=CCN1C(=O)/C(=C/C(=O)OC)S/C1=N\NC(=O)c1ccccc1	tim23-1 inh 59 (no result: PfHsp90 set2) | tim23-1 confirm 38
CC1(C)CC(=O)C(N=Nc2cc(Cl)c(Cl)c(Cl)c2)=C(O)C1	none
CC(Nc1cc(=O)n(C)c(=O)n1C)c1ccccc1 (stereo unspecified)	tim23-1 inh 52 | tim23-1 confirm inactive
Cc1ccc(C(=O)SC2=NCCS2)cc1	tim23-1 inh 73 | tim23-1 confirm 49
O=C1/C(=C\c2ccc(O)cc2)SC(=S)N1Cc1ccccc1	tim23-1 inh 55 | tim23-1 confirm inactive
Cc1ccccc1Nc1nc2ccccc2s1	tim23-1 inh 50.2 | tim23-1 confirm inactive
COc1ccc(C(=O)OCn2nnc3ccccc3c2=O)cc1OC	none
COC(=O)CC1COc2ccccc2N1S(=O)(=O)c1ccc(OC)cc1 (stereo unspecified)	none
CCOc1ccc(S(=O)(=O)N2CCCCC2)cc1NC(=O)Cc1cccs1	none
CCn1c(N2CCN(S(=O)(=O)c3ccc(Cl)cc3)CC2)nc2ccccc21	tim23-1 inh 63.4 | tim23-1 confirm 43.0
CCCC(=O)NC(c1ccc(C(C)C)cc1)c1ccc2cccnc2c1O (stereo unspecified)	tim23-1 inh 57 | tim23-1 confirm 63
Cc1ccccc1OCCCSc1nc2ccccc2[nH]1	tim23-1 inh 68 | tim23-1 confirm 64
Cn1c(SCC(=O)Nc2cccc(C(=O)O)c2)nnc1-c1cc2cc(Br)ccc2o1	none
COc1ccc(S(=O)(=O)N(C)C)cc1NC(=O)COC(=O)C1CC1	none
Cc1ccc(S(=O)(=O)Nc2ccc(-c3nc4ccc(C)cc4s3)cc2)cc1	none
Cn1c(=O)c(C(=O)NNC(=O)c2ccccc2Br)c(O)c2ccccc21	tim23-1 inh 50.8 | tim23-1 confirm inactive
COc1cc(OC)c(NC(=S)Nc2cccc(C(C)=O)c2)cc1Cl	none
O=c1[nH]c(=O)n([C@H]2C[C@H](O)[C@@H](CO)O2)cc1Br	none
CCC(=O)NC(=S)NNC(=O)c1ccc(OC)cc1	none (no result: PfHsp90 set2)
Fc1cccc(/C=N/Nc2cc(N3CCOCC3)ncn2)c1	none
Nc1cccc(-c2nc3ccc(C(=O)c4ccccc4)cc3[nH]2)c1	tim23-1 inh 55 | tim23-1 confirm 56
COCCn1c(SCc2ccc(C)cc2)nc2c1c(=O)[nH]c(=O)n2C	none (no result: PfHsp90 set2)
Cc1ccc(S(=O)(=O)N2CCCCC2CCNC(=O)C(=O)Nc2ccccc2F)cc1 (stereo unspecified)	none
Cn1cccc1-c1nc2ccc(NC(=O)c3cccs3)cc2[nH]1	tim23-1 inh 56 | tim23-1 confirm 48
O=C(Nc1ccc2nc(-c3ccc(Br)o3)[nH]c2c1)c1cccs1	tim23-1 inh 73 (no result: PfHsp90 set2) | tim23-1 confirm 72
CCOC(=O)CS(=O)(=O)c1nc(-c2ccc(F)cc2)cc(C(F)(F)F)n1	tim23-1 inh 69 | tim23-1 confirm inactive
COc1ccc2c(c1)C(=O)N(c1ccc(C)cc1C)C(=O)C2(C)C	tim23-1 inh 55.1 | tim23-1 confirm 56.8
O=C(CSc1cccc[n+]1[O-])c1cc(Cl)ccc1Cl	tim23-1 inh 59 | tim23-1 confirm 77
CC(=O)N1CCN(C(=O)c2cc(S(=O)(=O)N3CCCCC3)ccc2Cl)CC1	none
CN(C)S(=O)(=O)c1cccc(NC(=S)N/N=C/c2cc(Br)ccc2O)c1	tim23-1 inh 58.4 | tim23-1 confirm 47.9
Cc1ccc(C(=O)O/N=C(\c2ccccc2)c2ccncc2)cc1	none
CN1CCc2nc3sc(C(=O)C45CC6CC(CC(C6)C4)C5)c(N)c3cc2C1	PfHsp90 set2 129, tim23-1 inh 90 | tim23-1 confirm 85
O=C(c1cc2ccccc2oc1=O)N(Cc1ccco1)C1CCS(=O)(=O)C1 (stereo unspecified)	tim23-1 inh 94 (no result: SUMO Mot1 rescue) | tim23-1 confirm inactive
O=C(N/N=C/c1ccc(Cl)cc1Cl)c1cccc(F)c1	none
CC(C)c1ccc(NC(=S)NCCc2c[nH]c3ccccc23)cc1	tim23-1 inh 51.7 | tim23-1 confirm inactive
Cc1ccc(C(=O)CCC(=O)Nc2ncccc2O)cc1	tim23-1 inh 54.6 (no result: PfHsp90 set2) | tim23-1 confirm inactive
CC(C)[C@H](NC(=O)c1ccccc1Cl)C(=O)Nc1nc(-c2ccccn2)cs1	none
O=C1[C@H]2CCC=C[C@H]2[C@H](c2cccc(Br)c2)N1Cc1ccccc1	tim23-1 inh 58 (no result: SUMO Mot1 rescue) | tim23-1 confirm 53
Nc1ccccc1S(=O)(=O)NCCCCc1ccccc1	none

From PubChem BioAssay
